According to PubChem BioAssay AID720513 (Broad Institute, 2013):
Among all 2,100 compounds or so, about 480 (23%) were called active. Inconclusive results (about 5%) are left out.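 The calls were made as follows: active = fitted curve reaches 40% activation at or below the top valid concentration, in every replicate test; inconclusive = replicate tests disagree on the call; inactive = the rest, including activity in the opposite direction.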 Only a sample is shown. Measured potencies and affinities stand elsewhere.

assay: activators raising PGC1a acetylation in cells, dose response, cell-based, cherry-picked samples, set 6 (AID 720513); conditions: U2OS PGC1a acetylation AlphaLISA, overnight, 0 = neutral, -100 = inhibitor control; series mostly up to 19.5 µM; activation (acetylation increase): at the top concentration;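 also: cells made to overexpress flag tagged PGC1a plus GCN5 acetyltransferase by viral infection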

Activation (acetylation increase), inactive:
Nc1cc2ccncc2c2ccccc12 -9.67%, Cc1cc(Sc2nnc(N)s2)c2ccccc2n1 -27.3%, O=c1c2cccnc2n(-c2ccccc2)n1Cc1ccc(Cl)cc1 1.82%, O=C(Nc1ccc(-c2cn3c(n2)SCC3)cc1)c1ccc2ccccc2n1 11.9%, COc1ccc(C(=O)Nc2cccc(NC(=O)c3ccc(OC)c(OC)c3)n2)cc1OC -64.7%, CCN(CC(=O)Nc1ccccc1OC)C(=O)C1CCC1 28.4%, CCc1c(C(=O)NC2CCCCC2)[nH]c(C)c1C(C)=O -18.3%, CCn1c(C(=O)NC2CCC(C)CC2)cc2sccc21 (stereo unspecified) 12.7%, CN(Cc1c(F)cccc1Cl)c1nnnn1-c1ccccc1 35.9%, CN(Cc1c(F)cccc1Cl)C(=O)CNC(=O)c1sc2ccccc2c1Cl -15.4%, CN(c1cc2c(c3c1ccn3C)C1CCC2C1)C1CCCCC1 (stereo unspecified) 3.95%, CCN(CC)CCNc1nc(-c2ccc(OC)cc2)c(-c2ccc(OC)cc2)s1 7.51%, CCCCNC(=O)C1CCN(Cc2ccccn2)CC1 12%, CC1(Cc2cc(Cl)ccc2C(F)(F)F)C(=O)Nc2ccc(S(=O)(=O)NC3CCCCC3)cc21 (stereo unspecified) 22.5%, O=S(=O)(/C(=C\c1ccc(C(F)(F)F)cc1)c1nc2ccccc2[nH]1)c1ccccc1 -97.6%, N#C/C(=C(/O)c1cc2ccccc2o1)c1nc2ccccc2s1 -9.17%, CC(=O)Nc1cc(OC(C)=O)c2nonc2c1OC(C)=O -109%, Cc1ccccc1CSc1nnc(-c2ccco2)n1Cc1ccco1 21.1%, COCC(=O)Nc1ccc2c(c1)OC[C@@H](C)N(CCc1ccccc1)C[C@H](C)[C@@H](OC)CN(C)C2=O -19.2%, Cc1cccc(-n2c(=O)cc(N3CCN(c4ccc(F)cc4)CC3)[nH]c2=O)c1 -9.82%, CC(C)c1nnc(NC(=O)CCS(=O)(=O)c2nc(-c3cccs3)cc(C(F)(F)F)n2)s1 27.3% [at 10 µM], COC(=O)c1ccc(CSc2nc3c(cnn3-c3ccc(Cl)cc3)c(=O)[nH]2)o1 -0.884%, CC(=O)N1CCN(S(=O)(=O)c2cccc(C(=O)Nc3ccc4c(c3)OCO4)c2)CC1 -13%, O=C(NCc1ccc2c(c1)OCO2)C1CCN(S(=O)(=O)c2cccs2)CC1 -15.6%, Cc1cc(C)n(-c2nc(O)cc(=O)[nH]2)n1 -8.66%, C[C@H]1CN([C@@H](C)CO)C(=O)CCCn2nncc2CO[C@@H]1CN(C)C(=O)Nc1ccccc1 -6.76%, O=C(Cc1ccc(Cl)cc1)Nc1ncccn1 -5.97%, NS(=O)(=O)c1cccc(NC(=O)CSc2ccccn2)c1 -24.2%, CC(C)OC(=O)c1c(F)c(F)c(N2CCOCC2)c(F)c1F 0.447%, Cc1noc(C)c1S(=O)(=O)N(C)C[C@H]1Oc2ccc(NC(=O)Nc3ccccc3)cc2CC(=O)N([C@H](C)CO)C[C@H]1C 8.56% [at 21 µM], CCC(CC)NC(=O)Cc1ccc(S(=O)(=O)N2CCOCC2)s1 3.69%, O=S(=O)(c1ccc(Br)s1)N1CCN(Cc2ccc3c(c2)OCO3)CC1 -20.2%, Cc1cccnc1C(NC(=O)C1CCN(Cc2cn(C)c3ccccc23)CC1)c1ccc(Cl)cc1 (stereo unspecified) 19% [at 10 µM], Cc1c(/C(O)=C2\C(=O)C(=O)N(CCCN(C)C)C2c2ccccc2)cnn1-c1ccccc1 (stereo unspecified) -10.2%, CC1CN(c2oc(-c3cccs3)nc2C#N)CC(C)O1 (stereo unspecified) 4.91%, COc1ccc(C2=NOC(C(=O)Nc3cccnc3)C2)cc1 (stereo unspecified) 28.1%, Cc1ccc(CNC(=O)c2ccc(CS(=O)(=O)c3ccccc3)o2)cc1 0.639%, O=C(c1cccc(F)c1)N1CCN(C(=O)c2cc(-c3ccc(Cl)cc3Cl)on2)CC1 -4.66%, C[C@H](CO)N1C[C@H](C)[C@@H](CN(C)CC2CCOCC2)Oc2ncc(Br)cc2C1=O -20%, O=c1c(Cl)c(NCCCO)cnn1-c1nc2ccccc2[nH]1 34% [at 10 µM], COc1ccc(C(=O)Sc2nncc3ccccc23)cc1 20.9%, COc1ccc(NC(=O)CN(C)C(=O)CCNC(=O)c2ccccc2OC)cc1 40.4%, Brc1ccc2ncnc(NCc3ccccc3)c2c1 -9.22%, CC(=O)Nc1ccc(Oc2sc(C(=O)c3ccccc3)c(N)c2C#N)cc1 10.3%, c1ccc(CNc2ncnc3nc[nH]c23)cc1 4.97%, COc1ccc(Nc2ccnc3ccccc23)cc1 -21.6%, Nc1nn(-c2ccccc2)nc1C(=O)OCc1ccccc1 -22.4%, N#Cc1c(-c2cccc(Br)c2)cc(-c2ccco2)[nH]c1=O 9.15%, COCc1ccc(CN2CCC(n3nccc3NC(=O)c3ccc4c(c3)OCO4)CC2)o1 -5.4%, CSCC(=O)N1CCCC(CO)(Cc2ccccc2C)C1 (stereo unspecified) 10.3%, CO[C@H]1CN(C)C(=O)c2cc(NS(C)(=O)=O)ccc2OC[C@H](C)N(C(=O)NC(C)C)C[C@@H]1C 2.58%, O=c1[nH]nc(-c2ccc(NCCCO)c([N+](=O)[O-])c2)c2ccccc12 -24.9%, Cc1ccc(Nc2nc(C)cc(C)c2C(N)=O)c(C)c1 33.1%, O=C(/C=C/c1ccc(N2CCCCC2)c([N+](=O)[O-])c1)c1ccc(O)cc1 -41.9%, Cc1ccc(NC(=O)C2C(c3ccccc3)C2(Cl)Cl)c(C)c1 (stereo unspecified) 33.3%, CCOc1ccc2nnc(-c3ccc(Br)cc3)n2n1 -12.6%, CS(=O)(=O)Nc1ccc2c(c1)[C@@H]1C[C@H](CC(=O)N3CCc4ccccc4C3)O[C@@H](CO)[C@@H]1O2 -3.22%, Nc1ncc([N+](=O)[O-])c(N2CCCCCC2)n1 30.6%, CCNC(=O)NC(=O)COc1ccccc1C#N -4.29%, O=C1c2ccccc2-[n+]2ccc3c([nH]c4ccccc43)c21 -95.9%, Cc1[nH]c(=O)[nH]c(=O)c1S(=O)(=O)Nc1ccc(F)c(Cl)c1 -9.01%, CCn1c(SCC(=O)Nc2ccc(OC)c(OC)c2)nnc1-c1cccs1 -4.29%, CCc1ccc(NC(=O)CSc2nnc(-c3cnccn3)n2Cc2ccco2)cc1 -3.13%, COCC(=O)OCC(=O)Nc1cc(C(C)(C)C)nn1-c1ccccc1 16.7%, CN1[C@@H]2CC(OC(=O)[C@H](CO)c3ccccc3)C[C@H]1[C@@H]1O[C@@H]12 (stereo partly specified) -9.22%, CCOC(=O)C1CN(S(=O)(=O)c2ccccc2)c2cc(S(=O)(=O)CC)ccc2O1 (stereo unspecified) 11.5%, CCOC(=O)C1CN(S(=O)(=O)c2ccc(C)cc2)c2cc(S(=O)(=O)CC)ccc2O1 (stereo unspecified) 50.5%, Cc1cc2nc(/C=C/c3cccnc3)[nH]c2cc1C -9.66%, COc1ccc(C2c3[nH]c4ccccc4c3C[C@H]3C(=O)N(c4ccccc4C(=O)N4CCC[C@@H]4C(=O)O)C(=O)N23)cc1 (stereo partly specified) 13.7%, CC(=O)NC1CCN(CC(=O)Nc2nccs2)CC1 14.7%, O=C(CCC1CCN(Cc2ccccc2Cl)CC1)NC1CC1 4.09%, Cc1ccccc1Oc1cc(-n2ncc(Cl)c(Cl)c2=O)ncn1 -121%, CC(C)(C)NC(=O)Cn1nnc(-c2ccccc2NC(=O)c2ccco2)n1 34.3%, O=C(Cc1ccccc1)Nc1ccc(Cl)cn1 -6.87%, Cc1noc(C)c1NC(=O)Nc1ccc2c(c1)C(=O)N([C@@H](C)CO)C[C@@H](C)[C@@H](CN(C)CC1CCCCC1)OCCCC[C@H](C)O2 12.9%, COc1cc(CN2CCN(Cc3ccccc3C(F)(F)F)CC2)cc(OC)c1OC 25.1%, COc1ccccc1CN1C[C@@H]2C[C@@H](c3cccc(C)n3)N3CCC[C@@]23C1=O -3.7%, Cc1nc(C(C)N(C)Cc2nc(-c3ccc4c(c3)OCO4)no2)c(C)s1 (stereo unspecified) -3.64%, C#CC(CC)(CC)NC(=O)c1ccc(Br)s1 14.2%, CC(NC(=O)Nc1cccnc1)(C(F)(F)F)C(F)(F)F 10.9%, CC(=O)c1cccc(NC(=O)Nc2cccnc2)c1 24.1%, COc1ccccc1C#Cc1ccc2c(c1)O[C@@H](CN(C)Cc1cccnc1)[C@H](C)CN([C@H](C)CO)S2(=O)=O -88.9%, OC(c1cc(C(F)(F)F)nc2c(C(F)(F)F)cccc12)C1CCCCN1 (stereo unspecified) -96.5%, Cc1ccc(-c2cnc3c(c2)C(=O)N([C@H](C)CO)C[C@H](C)[C@@H](CN(C)C)O3)cc1 -14.1%, C[C@@H](C(=O)Nc1cc(C(F)(F)F)ccc1N1CCOCC1)N1C(=O)C2CC=CCC2C1=O (stereo partly specified) 18.7%, C[C@@H]1CCCCO[C@H](CN(C)Cc2ccc(Cl)c(Cl)c2)[C@H](C)CN([C@@H](C)CO)C(=O)c2cc(NC(=O)Nc3ccc(F)cc3)ccc2O1 -62.8%, CCCCn1c(SCC(=O)NCc2ccc3c(c2)OCO3)nnc1C(CC)N(C)C (stereo unspecified) 11.7%, COc1cc2cc(C)c3nnc(SCC(=O)Nc4cc(C)on4)n3c2cc1OC 19.4%, Cc1nc2ccccn2c1C(=O)/C=C/c1ccc(F)cc1 -48.2%, CN(C)C(=O)c1ccc(-c2ccc([C@H]3[C@H]4CN(C(=O)CC5CC5)CC(=O)N4[C@H]3CO)cc2)cc1 5.63%, O=C(CCN1CCc2ccccc2C(c2ccccc2)C1)c1ccc2c(c1)OCCO2 (stereo unspecified) 8.71%, O=C(O)c1ccc2c(c1)OCCCO2 0.978%, CCC(C)NC(=O)c1ccc2c(SCC(=O)O)c3c(nc2c1)CCCC3 (stereo unspecified) 32.4% [at 10 µM], COc1cccc(C(=O)CSc2nnc(CNS(=O)(=O)c3ccc(C)cc3)n2C)c1 -16.2%, C[C@@H]1CN([C@@H](C)CO)C(=O)c2cc(NC(=O)CCCN(C)C)ccc2O[C@@H](C)CCCCO[C@@H]1CN(C)Cc1ccc(C(F)(F)F)cc1 -9.75%, Cn1c(=O)cc(OCCCC(=O)NC2CCCC2)c2ccccc21 29.7%, CC1=CC=CC2=NC(=O)CC(C)(C(=O)N(CC(=O)NC3CCCC3)c3ccccc3C)N12 (stereo unspecified) -0.23%, c1nc(NC2CCCCCC2)c2[nH]cnc2n1 -25.2%, CCOc1cc(C)c(S(=O)(=O)N2CCCC2)cc1C -5.67%, O=C(Nc1cccc(F)c1)C1CCN(S(=O)(=O)c2cccc3nonc23)CC1 4.9%, CCOc1ccc(S(N)(=O)=O)cc1-c1nc2c(C(C)(C)C)nn(C)c2c(=O)[nH]1 19%
